Compound activity deposited in PubChem by National Center for Advancing Translational Sciences (NCATS).
Hits are enriched below; roughly 4.7% of the tested compounds scored in any of these assays.
TRHR enhancer: qHTS for Small Molecule Agonists and Allosteric Enhancers of Human TRH Receptor: Primary Screen for Enhancers; Thyrotropin-releasing hormone receptor (Homo sapiens), P34981; TRHR cells, fluo-8 calcium fluorescence, EC20 TRH enhancement; enhancement, % at 2 µM; hit rate 0.66% among 360,000; AID 493056, 2011; in the data active = enhancement above about 30%; also: 0% is about no effect
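Enhancer read-out: after compound pinning and an initial kinetic agonist-mode read, an EC20 of TRH (10 nM final) was injected and fluo-8 calcium signal (Ex 480/Em 530) followed at 1 s/cycle for 100 cycles in TRHR-expressing cells.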
TRHR ag: qHTS for Small Molecule Agonists and Allosteric Enhancers of Human TRH Receptor: Primary Screen for Agonists; Thyrotropin-releasing hormone receptor (Homo sapiens), P34981; TRHR cells, calcium flux fluo-8, FDSS agonist mode; activation, % at 2 µM; hit rate 0.18% among 360,000; AID 493084, 2011; also: 0% is about no effect
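In this calcium-flux screen, cells bearing human TRHR are dye-loaded with fluo-8, baselined for 10 cycles, then exposed to library compounds; positive kinetic calcium responses during the agonist phase mark hits, with TRH as control.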
D1 potentiator: Potentiators of Human D1 Dopamine Receptor: qHTS | D(1A) dopamine receptor (Homo sapiens), P21728 | HEK293 TREx D1 cells, calcium flux, dopamine EC20 potentiation | potentiation, % at 10 µM | hit rate 0.036% among 360,000; in the data active = potentiation above about 30%; also: 0% is about no effect
Target sequence (P21728 whole entry, looked up): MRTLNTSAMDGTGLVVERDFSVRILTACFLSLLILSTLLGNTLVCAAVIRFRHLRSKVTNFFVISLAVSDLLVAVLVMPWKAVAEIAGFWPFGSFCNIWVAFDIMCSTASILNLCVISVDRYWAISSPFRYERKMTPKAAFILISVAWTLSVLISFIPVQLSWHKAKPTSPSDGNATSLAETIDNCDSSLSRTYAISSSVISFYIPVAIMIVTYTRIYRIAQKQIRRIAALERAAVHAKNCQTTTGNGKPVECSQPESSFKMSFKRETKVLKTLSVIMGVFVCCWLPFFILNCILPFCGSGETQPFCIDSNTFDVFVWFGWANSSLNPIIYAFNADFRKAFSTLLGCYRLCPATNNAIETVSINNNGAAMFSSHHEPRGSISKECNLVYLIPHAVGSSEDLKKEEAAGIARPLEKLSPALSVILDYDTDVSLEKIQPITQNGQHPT
D1 agonist: Allosteric Agonists of the Human D1 Dopamine Receptor: qHTS; D(1A) dopamine receptor (Homo sapiens), P21728; HEK293 T-REx D1 cells, calcium flux, agonist mode; activation, % at 2 µM; hit rate 1% among 360,000; AID 504660, 2011; also: 0% is about no effect
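Tetracycline-induced HEK293 TREx D1 cells, force-coupled to calcium signalling, were dye-loaded with a no-wash calcium kit. Compound was pin-added after a 10 s baseline. Fluorescence was read kinetically at 1 cycle/s for 180 s, with calcium rises flagged as agonism.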
D1 antagonist: Antagonist of Human D 1 Dopamine Receptor: qHTS. HEK293 TREx D1 cells, calcium flux, dopamine EC80; hits give low values. activity change, negative = inhibition, % at 10 µM. hit rate 3.2% among 360,000. AID 504652, 2011; in the data active = activity change below about -30%; also: % is scaled to controls: 0 for no effect and ±100 for the full control effect
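Allosteric or orthosteric antagonism assessed as attenuation of the calcium response to EC80 dopamine, added 180 s after compound, in induced HEK293 Trex D1 cells loaded with no-wash calcium dye.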
Numbers without * were called inactive; . = no result shown. Rule as the data show it, unless noted: active = activation above about 30%; inactive = the rest.

SMILES	TRHR enhancer	TRHR ag	D1 potentiator	D1 agonist	D1 antagonist
COc1cccc(NC(=O)CSc2nnc3ccc(-c4ccncc4)nn23)c1	0	-1	-7	4	-8
Cc1ccc(N2CCN(CCc3nc4cc(NC(=O)c5ccco5)ccc4n3C)CC2)cc1	-1	-1	-1	-1	-12
O=C(c1ccc([N+](=O)[O-])cc1)N(Cc1ccco1)c1ccccn1	-1	-1	0	-1	-3
COCCN(CC(=O)Nc1cccc(C)c1C)C(=O)c1ccc2ccccc2n1	32*	0	3	1	-12
Cc1nn(-c2ccccc2)c(C)c1/C=N/NC(=O)CSc1nnc(SCc2ccccc2Cl)s1	10	1	2	8	-4
Cc1cc2c3c([nH]c2cc1S(=O)(=O)N1CCC2(CC1)OCCO2)CCCC3=O	-2	1	-6	6	-17
N#Cc1cc2ccccc2nc1SCC(=O)Nc1ccccc1N1CCOCC1	-7	20	-3	62*	-10
Cc1cc2nc(-c3ccc(OCc4ccccc4C)cc3)cc(C(F)(F)F)n2n1	-4	1	-3	-1	0
CCSc1nnc(NC(=O)C(C)Sc2nc3ccccc3[nH]2)s1 (stereo unspecified)	36*	0	-3	3	10
CCCC(=O)NCc1ccc2c(c1)cc(C)n2C	8	0	-3	3	-2
O=C(NCCc1ccccc1)c1ccc(Cn2c(SCc3cccc(F)c3)nc3cccnc32)cc1	-3	3	0	8	4
Cc1cccc(C)c1OCCCCn1c(C2CC(=O)N(c3ccc(F)cc3)C2)nc2ccccc21 (stereo unspecified)	-3	3	0	36*	-10
CCCCn1c(=O)[nH]c(=O)c2c1ncn2Cc1ccco1	4	0	-1	1	-5
COc1ccc(C(C)NC(=O)C2CCCO2)cc1OC (stereo unspecified)	1	0	2	2	8
O=C1c2ccccc2C(=O)N1CCSC(=S)N1CCOCC1	41*	0	3	6	-4
CCc1ccc(-n2c(C)nc3cc(C(=O)NCCc4ccccc4)ccc32)cc1	4	0	-1	0	6
OC(COc1ccc(CNCCc2ccc(C(F)(F)F)cc2)cc1)CN1CCCCC1 (stereo unspecified)	5	5	-3	35*	-38*
CCOc1ccc(NC(=O)c2cc(S(=O)(=O)N3CCC(C)CC3)cn2C)cc1	5	-1	-4	0	-22
O=C(CNc1ccc2ccccc2c1)N/N=C/c1ccc([N+](=O)[O-])o1	0	0	-2	0	-25
CCNC(=O)CCSc1nnc(-c2ccc(O)cc2)o1	6	-1	0	4	-16
Cc1nc2ccccn2c1C(=O)/C=C/c1cccc([N+](=O)[O-])c1	-3	0	1	4	4
Cc1ccccc1S(=O)(=O)Oc1ccccc1C(=O)Oc1ccccc1	6	1	-8	9	-31*
Cc1ccc(NC(=O)CSC2=NN3CCCC(=O)N=C3S2)cc1Cl	7	-1	.	25	-39*
CCOc1ccc(C(=O)NCCC(=O)N2CCC3(CC2)NCCc2[nH]cnc23)cc1OCC	1	0	5	1	-63*
CC(C)C(NC(=O)c1ccccc1)C(=O)OCC(=O)N1CCCC1 (stereo unspecified)	-5	1	-4	5	-4
CCC(=O)c1ccc(OCC(=O)OCC(=O)N2CCCc3ccccc32)cc1	5	1	-7	12	-28
CCN1CCN(CC(=O)Nc2ccc(Cl)c(S(=O)(=O)N(C)C)c2)CC1	5	-1	3	5	17
CN1CCN(c2ccc(NC(=S)NC(=O)c3cccc4c(Br)cccc34)cc2)CC1	-6	0	-9	3	-37*
COc1ccccc1OCc1cc(C(=O)N2CCCC(OCc3cccnc3)C2)no1 (stereo unspecified)	-6	-1	-2	5	-36*
O=C(c1ccc(C(F)(F)F)cc1)C1CCCN(C(=O)Cn2cncn2)C1 (stereo unspecified)	-6	0	8	4	-37*
